In PubChem BioAssay AID1332 (Southern Research Institute, 2008):
≈ marks a conversion by molar mass, not a printed value. In all, about 1,100 compounds went through this assay and about 170 (15%) were called active. How the calls were made is not given here. A selection follows.

assay: Confirmatory growth inhibition assay, mycobacterium tuberculosis h37rv, with cytotoxicity (AID 1332);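 on CC50: Vero cells exposed to compounds for 72 hours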;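 on IC50: bacteria incubated 7 days before adding Alamar blue readout reagent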; settings: M. tuberculosis H37Rv growth inhibition; CC50: measured here: Vero cell cytotoxicity; IC50: measured here: IC50 H37Rv replicates

Structure (SMILES) | CC50 [µg/mL] | IC50 [µg/mL] | outcome
C[C@@H]1C[C@H]2[C@@H]3C[C@H](F)C4=CC(=O)C=C[C@]4(C)[C@@]3(Cl)[C@@H](O)C[C@]2(C)[C@H]1C(=O)COC(=O)C(C)(C)C | > 6 | > 20 | inactive
CCc1cc(C(N)=S)ccn1 | – | 1.95 (≈ 11.7 µM) | active
CN[C@@H]1[C@H](O)[C@H](NC)[C@H]2O[C@@]3(O)C(=O)C[C@@H](C)O[C@H]3O[C@@H]2[C@H]1O | – | 7.14 (≈ 21.5 µM) | active
C[C@H]1CCC2(NC1)O[C@H]1C[C@H]3[C@@H]4CC[C@H]5C[C@@H](O[C@@H]6O[C@H](CO)[C@H](O[C@@H]7O[C@H](CO)[C@@H](O)[C@H](O[C@@H]8OC[C@@H](O)[C@H](O)[C@H]8O)[C@H]7O[C@@H]7O[C@H](CO)[C@@H](O)[C@H](O)[C@H]7O)[C@H](O)[C@H]6O)CC[C@]5(C)[C@H]4CC[C@]3(C)[C@H]1[C@@H]2C (stereo not given in full) | 3.98 (≈ 3.85 µM) | > 20 | inactive
CCCCc1ccc(C(=O)O)nc1 | > 6 | 3.88 (≈ 21.7 µM) | active
C[N+]1(C)CCC(=C(c2ccccc2)c2ccccc2)CC1 | – | > 20 | inactive
COc1ccc(CC(C)(N)C(=O)O)cc1OC (stereo not given) | > 6 | > 20 | inactive
O=C(CCCN1CCC(O)(c2ccc(Br)cc2)CC1)c1ccc(F)cc1 | – | > 20 | inactive
CN(C)CCC(c1ccc(Cl)cc1)c1ccccn1 (stereo not given) | – | > 20 | inactive
CC(CN(C)C)CN1c2ccccc2Sc2ccccc21 (stereo not given) | > 6 | > 20 | inactive
O=C(CCCN1CCN(c2ccccn2)CC1)c1ccc(F)cc1 | – | > 20 | inactive
CCc1nc(N)nc(N)c1-c1ccc(Cl)cc1 | 1.26 (≈ 5.06 µM) | 7.67 (≈ 30.8 µM) | active
O=C(CCCN1CCC(O)(c2ccc(Cl)cc2)CC1)c1ccc(F)cc1 | – | > 20 | inactive
Nc1nc2c(c(=O)[nH]1)N(C=O)C(CNc1ccc(C(=O)N[C@@H](CCC(=O)O)C(=O)O)cc1)CN2 (stereo not given in full) | – | > 20 | inactive
C[C@H]1[C@H](C)CC[C@]2(C(=O)O)CC[C@]3(C)C(=CC[C@@H]4[C@@]5(C)CC[C@H](O)C(C)(C)[C@@H]5CC[C@]43C)[C@H]12 | – | > 20 | inactive
Cc1c(C)c2c(c(C)c1O)CCC(C)(C(=O)O)O2 (stereo not given) | – | > 20 | inactive
Cc1cc(CC(=O)O)n(C)c1C(=O)c1ccc(Cl)cc1 | – | > 20 | inactive
CCCCc1ccc2nc(NC(=O)OC)[nH]c2c1 | 0.043 (≈ 0.174 µM) | > 20 | inactive
CCCCOc1ccc(CC(=O)NO)cc1 | > 6 | > 20 | inactive
CN(C)C(=O)C(CCN1CCC(O)(c2ccc(Cl)cc2)CC1)(c1ccccc1)c1ccccc1 | – | 10.9 (≈ 22.9 µM) | active
CN1CC[C@@]2(C)c3cc(O)ccc3N(C)[C@H]12 | – | > 20 | inactive
